# PostGolgi yeast: phenotypic screen on post-Golgi transport, primary screen | actives 0.9% (n = 98,000) | post-Golgi transport phenotypic cell assay | inhibition, % at 10 µM;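 further: yeast cells grown in 1536-well plates; yeast grown about 18 h at 30C before absorbance read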
# PostGolgi ctrl: growth inhibition of yeast control strain, primary screen, counter-screen for post-Golgi transport modulator project. efflux-deficient yeast background strain, growth absorbance A615, 16 h. inhibition, % at 10 µM. actives 5% (n = 98,000)
# CYP2C9 act: human CYP2C9 activators, primary screen, biochemical, luminescence | actives 1.4% (n = 96,000) | AID 1024, 2008 | recombinant CYP2C9, luciferin-H conversion; stronger effect = higher value; factor 1 = untreated enzyme, 0 = blocked | Cytochrome P450 2C9 (Homo sapiens), P11712 | activation factor at 5 µM;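 active means activation factor of 2 or more for CYP2C9 at a 5 µM dose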;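 further: 0 = sulfaphenazole-blocked wells and 1 = vehicle-only wells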
# CYP2C19 inh: blockers of cytochrome P450 2C19 activity – biochemical, luminescence, ADME assay, primary screen; actives 21% (n = 96,000); AID 778, 2007; inhibition, % at 5 µM; CYP2C19 Supersomes, luciferin-H EGE luminescence, 30 min; P33261;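 active means CYP2C19 inhibition above a set limit at 5 µM in the primary screen, cut at about 50% in these data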;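 further: plate controls were negative control wells for no effect and 2.5 mM tranylcypromine positive control for full effect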
# Target sequence (P33261 whole entry, looked up): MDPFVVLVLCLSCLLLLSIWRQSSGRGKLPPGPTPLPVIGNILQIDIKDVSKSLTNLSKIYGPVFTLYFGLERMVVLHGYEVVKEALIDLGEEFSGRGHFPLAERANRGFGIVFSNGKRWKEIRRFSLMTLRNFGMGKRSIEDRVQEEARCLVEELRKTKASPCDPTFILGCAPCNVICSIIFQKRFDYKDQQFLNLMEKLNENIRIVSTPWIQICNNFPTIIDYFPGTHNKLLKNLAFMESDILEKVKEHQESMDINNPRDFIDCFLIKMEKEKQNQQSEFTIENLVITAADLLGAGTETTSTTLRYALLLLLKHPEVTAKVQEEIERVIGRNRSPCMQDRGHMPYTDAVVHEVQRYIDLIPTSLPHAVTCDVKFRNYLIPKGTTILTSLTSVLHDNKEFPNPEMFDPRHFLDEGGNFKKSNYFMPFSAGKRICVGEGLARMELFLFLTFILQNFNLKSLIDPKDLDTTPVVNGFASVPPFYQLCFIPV
# CYP2C19 activ: human CYP2C19 activators, primary screen, biochemical, luminescence; 96,000 tested, under 10 active; recombinant CYP2C19, luciferin-H EGE luminescence; stronger effect = higher value; 0 = fully inhibited enzyme, 1 = untreated enzyme; Cytochrome P450 2C19 (Homo sapiens), P33261; activation factor at 5 µM; AID 1025, 2008;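 active means activation factor of at least 2 at 5 µM in the primary screen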;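 further: 0 = wells with 2.5 mM tranylcypromine and 1 = vehicle-only wells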
# CYP2C9 inhib: blockers of cytochrome P450 2C9 activity – biochemical, luminescence, ADME assay, primary screen | P11712 | CYP2C9 Supersomes, luciferin-H conversion | inhibition, % at 5 µM | actives 20% (n = 96,000);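 active means blocking of liver enzyme CYP2C9 beyond about 50% at 5 µM, limit read from the data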
# * marks the source's active call; other numbers are inactive results; x = not tested or not shown. An excerpt weighted towards active compounds, which were near 32% of everything screened. Unless noted, no stated cut-off is given here; in the data, active means inhibition above about 30%; inactive means the rest.
SMILES,PostGolgi yeast,PostGolgi ctrl,CYP2C9 act,CYP2C19 inh,CYP2C19 activ,CYP2C9 inhib
O=C(Cn1nnc(-c2ccccc2F)n1)Nc1cccc2ncccc12,5,16,0.7,63*,0.4,29
COc1cc(OC)cc(C(=O)NN2CCCCC2)c1,-7,18,1.2,-9,1.1,-15
CCOC(=O)c1cnn(-c2ncnc3sc4c(c23)CCC4)c1N,2,4,0.8,11,0.9,15
COc1ccc2nc(SCC(=O)Nc3ccccc3C#N)[nH]c2c1,-4,19,0.3,38,0.6,67*
Cc1ccc(S(=O)(=O)N2CC3CCCN3c3ccc(C(F)(F)F)cc32)cc1 (configuration not stated),-18,10,0.5,49,0.5,45
COC(=O)c1c(C)cc(OC(C)=O)c(C)c1OC(C)=O,8,3,1.1,2,1,-11
NC(=S)N/N=C/c1ccccc1OCc1cccc(Cl)c1,2,11,0.9,21,0.8,10
O=C(OCC(=O)N1CCN(C(=O)c2ccco2)CC1)c1sc2cc(F)ccc2c1Cl,-4,3,1.3,-3,1,-28
O=S(=O)(Nc1ncnc2c1oc1ccccc12)c1ccc(Cl)s1,x,x,0.1,61*,0.4,92*
COc1ccc2c(c1)CC(C1(O)C(=O)Nc3ccccc31)C2=O (configuration not stated),-9,5,0.8,83*,0.2,18
FC(F)(F)c1cc(-c2ccccc2)nc(NC2CCCC2)n1,6,2,0.4,42,0.6,56*
Cc1cc(NC(=O)c2cc(-c3ccco3)on2)nn1Cc1ccc(Cl)cc1,10,4,1.9,12,0.9,-95
COc1ccc(-n2c(SCC(=O)Nc3ccccc3)nnc2-c2ccc(NS(=O)(=O)c3ccc(C)cc3)cc2)cc1,-9,7,1,3,1,-1
CCS(=O)(=O)/N=C(\N)c1ccccc1,25,-7,1.2,5,0.9,-23
Cc1onc(-c2ccccc2Cl)c1C(=O)Nc1nnc(Cc2ccc(Cl)cc2)s1,-3,15,0.1,10,0.9,88*
Cn1c(=O)c2c(nc(SCc3cccnc3)n2Cc2ccc(F)cc2)n(C)c1=O,0,10,0.6,26,0.7,41
COc1ccc(-c2cnn(C3CCS(=O)(=O)C3)c2N)cc1 (configuration not stated),4,-6,1,7,0.9,0
CCOC(=O)c1cc2sc(C)cc2n1CC(=O)Nc1cccc(C)c1C,4,11,x,x,x,x
O=C(CC1CC2CCC1C2)NCc1cccs1 (configuration not stated),4,16,0.8,66*,0.3,19
CN(c1ccccc1)c1nc(N2CCCC2)nc(-n2ccnc2)n1,105*,91*,0.6,40,0.6,39
CC1(C)CC(=O)C2=C(C1)OC(N)=C(C#N)C2c1cccc(OC(=O)c2ccco2)c1 (configuration not stated),12,5,0.2,-15,1.1,76*
COc1ccc(C2Nc3ccccc3C(=O)N2c2ccc(C)cc2)cc1Cn1nnc2ccccc21 (configuration not stated),9,1,0.2,51*,0.5,81*
Cn1c(=O)[nH]c(=O)c2c1nc(N1CCCCCC1)n2CCCSc1nc2ccccc2o1,3,25,0.2,66*,0.3,83*
CC1(c2cnc(Nc3ccccc3)s2)CCC(=O)O1 (configuration not stated),-5,39*,2.1*,31,0.7,-105
CCCC(=O)N(c1ccc2oc(=O)sc2c1)S(=O)(=O)c1cccs1,1,6,0.3,99*,0,71*
SMILES,PostGolgi yeast,PostGolgi ctrl,CYP2C9 act,CYP2C19 inh,CYP2C19 activ,CYP2C9 inhib
O=c1c2c(nc3cc(-c4cccc(Cl)c4)[nH]n13)CCC2,17,-8,0.9,2,1,7
CC(=O)N1c2ccccc2C(C)(c2ccccc2)CC1(C)C (configuration not stated),-5,15,0.5,64*,0.4,54*
CSCC[C@H](Nc1ncnc2sc(C)c(C)c12)C(=O)O,-2,-3,0.2,-7,1.1,83*
COc1ccc(C)cc1-n1nnnc1SCc1cn2ccsc2n1,-5,-3,0.6,87*,0.1,40
COc1ccccc1N1CCN(S(=O)(=O)c2ccc3c4c(cccc24)C(=O)N3)CC1,-6,13,0.8,31,0.7,16
CCOC(=O)CSc1nc2c(sc(=S)n2Cc2ccco2)c(=O)n1-c1ccccc1,-1,5,0.3,60*,0.4,69*
Cc1ccccc1Nc1nc(N)nc(CN(C)c2ccccc2)n1,-8,4,0.6,32,0.7,37
CCC1CCc2c(c3ccccc3[nH]c2=O)O1 (configuration not stated),-13,30*,0.8,14,0.9,16
CC1CN(C(=O)CN2C(=O)NC3(CCCCCCC3)C2=O)CC(C)O1 (configuration not stated),2,2,1.1,11,0.9,-12
Cc1cc(C(F)(F)F)nn1CC(=O)N1CCOCC1,-1,-3,0.9,0,1,12
CC(=O)OCC(=O)NCc1ccc2c(c1)OCO2,-6,30*,1,5,0.9,-3
Cc1cc(-c2ccccc2)[nH]c(=O)c1S(=O)(=O)c1ccc(Cl)cc1,1,-2,0.9,-8,1.1,6
Cc1cc(C)c(OCCCCn2cnc3ccccc3c2=O)c(C)c1,-2,13,0.7,9,0.9,28
Cn1c(C2CC(=O)N(Cc3ccccc3)C2)nc2ccccc21 (configuration not stated),1,-3,0.9,76*,0.2,14
COc1ccc(N2C(=O)c3ccccc3NC2c2ccc(OC)c(CSc3ccccn3)c2)cc1 (configuration not stated),15,12,0.4,33,0.7,58*
CCN1CC=C2C(C1)C(c1ccc(Cl)s1)C(C#N)=C(N)C2(C#N)C#N (configuration not stated),5,1,0.1,70*,0.3,93*
COc1ccc(C(=O)N2CC=C(c3ccccc3)CC2)cc1S(=O)(=O)N1CCOCC1,-5,19,0.2,86*,0.1,81*
CN(CCOC(=O)c1cccc(Br)c1)C(C)(C)C,3,7,0.4,25,0.8,60*
